The source of these data is PubChem BioAssay (NCI).

Each structure is given as a SMILES string. The panel holds about 83,000 compounds, 20% with a hit somewhere; the sample as a whole holds those more often.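 Percent growth is the endpoint: 0 to 100 indicates growth inhibition (40 means 60% inhibition), 0 means no net growth, and negative values indicate cell death.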 Unmarked numbers belong to inactive results. Activity calls are given as the source filed them. Rule for the calls: active = growth percent below 10; inactive = the rest.

Test systems include MDA-MB-435 melanoma; SW-620 colon; MCF7 breast; HCT-116 colon; HCC-2998 colon; KM12 colon; BT-549 breast.
Test in all cases: NCI-60 one-dose screen, 48 h (100 = growth as untreated, 0 = no growth, -100 = all killed)
What all share (settings): 10 µM unless noted

For the compound `COc1cc(CCn2nnc3c(NCCCCO)ncnc32)cc(OC)c1`, the growth is 97.9% in the test on MDA-MB-435 melanoma; 97.9% in the test on SW-620 colon; 99.6% in the test on MCF7 breast; 97.7% in the test on HCT-116 colon; 102% in the test on HCC-2998 colon; 103% in the test on KM12 colon.

`CCOC(=O)c1ccccc1NC(c1ccccc1)c1ccc2cccnc2c1O` (centres undefined): the growth in the test with BT-549 breast was 17.9%; in the test with MDA-MB-435 melanoma, 39.4%; in the test with SW-620 colon, 37.5%; with MCF7 breast it was 16.1%; in the test on HCT-116 colon, 27.3%; with HCC-2998 colon, 51.8%. For the same compound, the growth with KM12 colon was 29.8%.

Turning to `CCCCCCCCCN1C(=O)/C(=c2\sc3n(c2=O)C2C(NN=3)N(CC)C(=O)N2CC)c2ccccc21` (centres undefined), the growth with BT-549 breast was 82.2%; with MDA-MB-435 melanoma it was -9.54% (active); in the test with SW-620 colon it was 30.5%; in the test on MCF7 breast it was 27.9%; with HCT-116 colon, 5.86% (active); with HCC-2998 colon, 102%. Also, in the test on KM12 colon, the growth was 9.43% (active).

For the compound `Cc1oc2nc[nH]c(=O)c2c1C(=O)/C=C/c1ccc(Cl)cc1Cl`, the growth in the test on BT-549 breast was 73.8%; in the test with MDA-MB-435 melanoma, 57.2%; in the test on SW-620 colon, 31.2%; in the test on HCT-116 colon, 36.3%; in the test with HCC-2998 colon it was 102%; in the test on KM12 colon, 52.1%.

`COc1cc2oc(-c3cccc(NC(=O)Nc4ccc5c(c4)OCO5)c3)cc(=O)c2c(OC)c1OC`: the growth in the test with BT-549 breast was 59.8%; in the test on MDA-MB-435 melanoma it was 68.7%; in the test on SW-620 colon, 57.3%; with MCF7 breast it was 65.1%; in the test on HCT-116 colon, 50.2%; in the test on HCC-2998 colon, 59.2%. Also, the growth with KM12 colon was 48.5%.

As to `CC(=O)OCC1OC(OCC2OC(OC(C)=O)C(OC(C)=O)C(OC(C)=O)C2OC(C)=O)C(OC(C)=O)C(OC(C)=O)C1OC(C)=O` (centres undefined), the growth was 100% in the test with BT-549 breast; 104% in the test on MDA-MB-435 melanoma; 105% in the test with SW-620 colon; 94.9% in the test on MCF7 breast; 99% with HCT-116 colon; 96.2% with HCC-2998 colon. Moreover, in the test with KM12 colon, the growth was 108%.

Take `Nc1c(C(=O)Nc2cccc([N+](=O)[O-])c2)sc2nc3c(cc12)C(O)CCC3` (centres undefined): the growth was 58.1% in the test on BT-549 breast; -22.9% (active) in the test with MDA-MB-435 melanoma; 37.9% in the test with SW-620 colon; 15.2% in the test on MCF7 breast; 24.1% in the test on HCT-116 colon; 87.6% in the test with HCC-2998 colon. Also, the growth in the test with KM12 colon was 33.4%.

In the case of `FC(F)(F)c1cccc(-n2nnc3cnc(Nc4ccc(N5CCCCC5)cc4)nc32)c1`, the growth in the test with MDA-MB-435 melanoma was 37.5%; in the test on SW-620 colon it was 35.7%; with MCF7 breast, 71.2%; in the test with HCC-2998 colon it was 88.3%; in the test on KM12 colon, 65.8%.

Turning to `C#CCN1C(=O)/C(=c2\sc3n(c2=O)NC2C(N=3)N(CC)C(=O)N2CC)c2ccccc21` (centres undefined), the growth in the test with BT-549 breast was 83.4%; with MDA-MB-435 melanoma, -26.6% (active); in the test on SW-620 colon, 41%; in the test with MCF7 breast, 42.2%; with HCT-116 colon, 27%; in the test on HCC-2998 colon, 100%. Also, in the test on KM12 colon, the growth was 46.8%.

Turning to `CCN1C(=S)N(CC)C2Nn3c(s/c(=C4\C(=O)N(C)c5ccccc54)c3=O)=NC21` (centres undefined), the growth in the test on BT-549 breast is 74.7%; in the test on MDA-MB-435 melanoma, -43.1% (active); in the test with SW-620 colon, 41.1%; in the test on MCF7 breast it was 29.8%; with HCT-116 colon it was 7.36% (active); in the test on HCC-2998 colon it was 79%. Also, the growth in the test on KM12 colon was 27.4%.

Take `CCN1C(=O)/C(=c2\sc3n(c2=O)C2C(NN=3)N(CC)C(=S)N2CC)c2ccccc21` (centres undefined): the growth in the test on BT-549 breast is 98.8%; in the test on MDA-MB-435 melanoma it was 88.4%; with SW-620 colon it was 102%; in the test on MCF7 breast it was 82.8%; with HCT-116 colon it was 103%; with HCC-2998 colon, 104%. Also, in the test on KM12 colon, the growth was 102%.

Consider `CCN(Cc1ccccc1)c1ccc(SC#N)cc1`, for which the growth in the test with BT-549 breast is 71.5%; in the test on MDA-MB-435 melanoma it was 98.6%; in the test on SW-620 colon, 83.8%; in the test on MCF7 breast, 75.3%; in the test with HCT-116 colon it was 43.7%; with HCC-2998 colon, 94.1%. In addition, in the test with KM12 colon, the growth was 41.3%.

`CCN1C(=O)N(CC)C2Nn3c(s/c(=C4\C(=O)N(C5CCCC5)c5ccccc54)c3=O)=NC21` (centres undefined): the growth with BT-549 breast is 79.3%; in the test on MDA-MB-435 melanoma, -15.9% (active); with SW-620 colon it was 53.9%; in the test on MCF7 breast, 45.7%; with HCT-116 colon it was 19.8%; with HCC-2998 colon it was 91.8%. For the same compound, the growth with KM12 colon was 23.8%.

On to `Nc1c(C(=O)Nc2cccc(Cl)c2Cl)sc2nc3c(cc12)C(=O)CCC3`, for which the growth in the test with BT-549 breast was 95.3%; in the test with MDA-MB-435 melanoma it was 20.6%; with SW-620 colon it was 64%; with MCF7 breast it was 86.7%; in the test with HCC-2998 colon it was 77.8%; in the test with KM12 colon, 67.5%.

For `CCCCCCCCCCCCOB(OCCCCCCCCCCCC)OCCCCCCCCCCCC`, the growth in the test with BT-549 breast is 96.7%; in the test with MDA-MB-435 melanoma it was 114%; in the test on SW-620 colon, 117%; in the test with MCF7 breast, 97.5%; with HCT-116 colon, 123%; in the test with HCC-2998 colon it was 91.6%. The growth in the test with KM12 colon was 102%.

For the compound `O=C(CC(O)c1ccncc1)c1ccccc1` (centres undefined), the growth in the test on BT-549 breast is -63.7% (active); in the test with MDA-MB-435 melanoma, 105%; in the test with SW-620 colon, 109%; in the test with MCF7 breast, -24.2% (active); in the test on HCT-116 colon it was 15.5%; with HCC-2998 colon it was 19.2%. In the test on KM12 colon, the growth is 38.2%.

In the case of `Cc1cc(Nc2nc(-c3ccncc3)nc3ccccc23)n[nH]1`, the growth was 82.7% in the test on BT-549 breast; 40.3% with MDA-MB-435 melanoma; 78.3% with SW-620 colon; 40.2% in the test with MCF7 breast; 39.3% in the test on HCT-116 colon; 72% in the test on HCC-2998 colon. Further, in the test with KM12 colon, the growth was 18.8%.
